Reference: PubChem BioAssay (NCI)
This is part of a sample that, as a whole, favours compounds with a hit. Of some 83,000 tested, about 20% had one in any assay.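 Percent growth is the endpoint: 0 to 100 indicates growth inhibition (40 means 60% inhibition), 0 means no net growth, and negative values indicate cell death.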 Unmarked numbers belong to inactive results. Active and inactive are the calls of the source. The calls were made as follows: active = growth percent below 10; inactive = the rest.

How the values were obtained:
Assay in all cases: NCI-60 one-dose screen, 48 h (100 = growth as untreated, 0 = no growth, -100 = all killed)
Settings in all cases: 10 µM unless noted
T-47D breast = system: T-47D breast
BT-549 breast = system: BT-549 breast
MDA-MB-435 melanoma = system: MDA-MB-435 melanoma
SW-620 colon = system: SW-620 colon
MCF7 breast = system: MCF7 breast
HCT-116 colon = system: HCT-116 colon
HCC-2998 colon = system: HCC-2998 colon
KM12 colon = system: KM12 colon

SMILES	growth (T-47D breast)	growth (BT-549 breast)	growth (MDA-MB-435 melanoma)	growth (SW-620 colon)	growth (MCF7 breast)	growth (HCT-116 colon)	growth (HCC-2998 colon)	growth (KM12 colon)
Cn1cc(-c2nc(-c3c[nH]c4c(Cl)nccc34)cs2)c2cc(F)ccc21	48.6%	118%	98.6%	102%	68.1%	105%	119%	96.4%
Cc1ccc(S(=O)(=O)Nn2c3c(cc(-c4nc5ccccc5s4)c2=O)CCCCCC3)cc1	96.4%	109%	103%	99.6%	91.3%	98%	115%	101%
C=C1C(=O)O[C@H]2[C@H]1CC/C(CNC(=O)/C=C/c1cccc(OC)c1)=C\CC[C@@]1(C)O[C@@H]21	-4.32% (active)	-12.3% (active)	16.7%	-61.9% (active)	-7.47% (active)	-62.2% (active)	36.5%	80%
CCOC(=O)c1cc(C(=O)c2cc(OC)cc(OC)c2)n2ccc3ccccc3c12	95%	74.7%	99.5%	102%	99.2%	84%	108%	100%
Cc1cnc(C(=O)Nc2nc3ccc(S(=O)(=O)Nc4ccc(C5(C(F)(F)F)CC5)cc4)cc3[nH]2)cn1	21.6%	40.6%	-77.5% (active)	15%	17.4%	19.5%	42.4%	16%
COc1ccc(NC(N)=NCCCOc2ccc(F)cc2)cc1	23.2%	67.3%	80.4%	88.6%	10.7%	54%	76.3%	84.4%
O=C(/C(=C\c1ccc([N+](=O)[O-])cc1)S(=O)Cc1ccc(Cl)cc1)c1ccc(Cl)cc1 (stereo not given)	51.6%	94.6%	82.6%	28%	49%	4.9% (active)	80.4%	73.8%
O=C(c1ccccc1)N1N=C(c2ccc(-n3ccc(C(F)(F)F)n3)c(F)c2)CC1c1ccc[nH]1 (stereo not given)	90.6%	110%	102%	108%	96.4%	105%	112%	104%
COc1ccc(Cc2cnc(NC(=O)c3ccc4c(c3)OCCO4)s2)cc1	42.8%	43.6%	4.11% (active)	31.4%	9.58% (active)	7.75% (active)	18.8%	10.3%
O=C(NCCc1ccccc1)Nc1ccc2cc3ccc(NC(=O)NCCc4ccccc4)cc3nc2c1	29.7%	70.6%	-13.7% (active)	1.33% (active)	0.969% (active)	-32.5% (active)	-8.17% (active)	47.7%
CN1C(N2CCN(S(=O)(=O)c3ccccc3)CC2)=NS(=O)(=O)c2ccccc21	101%	119%	109%	123%	91.1%	109%	101%	91.5%
CN(C)CCn1c2ccc(Br)cc2c2nc3ccccc3nc21	38.4%	84.4%	41.8%	17.5%	19.7%	18.2%	47.3%	35%
CCN(CC)CCCC(C)Nc1cc(O)cc2cccnc12 (stereo not given)	110%	105%	106%	97.2%	95%	87.6%	96.4%	105%
OCc1cnccc1NCCCCOc1ccc(Oc2ccccc2)cc1	35.4%	62.6%	59.9%	49.2%	33.2%	31.3%	89.6%	64.8%
Cc1nn(-c2ccccc2)c(Cl)c1/C=C/C(=O)c1ccc(F)cc1	82.5%	92.9%	87%	64.7%	41.5%	51.1%	107%	84.9%
CNCCOc1nc2c3cnccc3cc(-c3cc(OC)c(OC)c(OC)c3)c2c2ccncc12	-12.4% (active)	-45.5% (active)	-90.1% (active)	3.63% (active)	-0.459% (active)	-89.9% (active)	-77% (active)	5.03% (active)
CCOC(=O)CC1CSC(N/N=C/c2ccc(-n3cccn3)cc2)=N1 (stereo not given)	106%	116%	110%	106%	98.1%	98.7%	103%	103%
CCCCCN1C=C/C(=C\C(=O)N(C)c2ccc(Oc3ccccc3)cc2)c2ccccc21	54.1%	91.4%	91.4%	84.3%	66.7%	58.7%	86.7%	90.5%
Cn1cc(-c2csc(-c3c[nH]c4ccccc34)n2)c2ccnc(Cl)c21	18.4%	93.8%	75.7%	41.7%	30.3%	59.4%	92.4%	58.9%
Fc1ccc(-c2cn3c(nc4ccccc43)c(-c3ccccc3)n2)cc1	86.2%	105%	98%	95.8%	92.8%	89.1%	98.9%	92.1%
O=[N+]([O-])CC(c1ccccc1F)c1c[nH]c2ccccc12 (stereo not given)	59.4%	73.8%	3.66% (active)	39%	54.3%	65.2%	80.6%	59.5%
O=[N+]([O-])c1ccc(N=Nc2cc(S(=O)(=O)O)c3cccc(S(=O)(=O)O)c3c2O)cc1	108%	105%	86%	112%	97.7%	97.7%	112%	118%
CCCCCCNC(=O)Oc1ccc(/C(=C(\C)c2ccccc2)c2ccc(OCCN3CCCCC3)cc2)cc1	30.1%	64.2%	68.2%	34.1%	12.7%	33.9%	76.6%	49.2%
N/C(=N\C(N)=N\c1nc2ccccc2s1)c1cnccn1	18.2%	38.3%	4.7% (active)	11.4%	11.4%	8.53% (active)	18.5%	8.11% (active)
Cc1ncc(C(=O)Nc2ccc(CN3CCN(C)CC3)c(C(F)(F)F)c2)cc1C#Cc1cnc(N)cc1C#N	57.8%	38%	-95.8% (active)	-57.4% (active)	-75.6% (active)	-71.5% (active)	54.5%	-83.1% (active)
CCc1c(Cl)nc(N)nc1Nc1ccc(C)c(C)c1	91.2%	106%	99.6%	102%	83.1%	76%	101%	99.2%
COc1ccc(/C=C/c2nc(Nc3cccc(NC(C)=O)c3)c3ccccc3n2)cc1	70%	92.1%	85.2%	92.1%	49.9%	81.3%	88.4%	83.2%
C=C1C(=O)O[C@H]2[C@H]1CC/C(CNS(=O)(=O)c1cccc3ccccc13)=C\CC[C@@]1(C)O[C@@H]21	24.5%	37.2%	38.1%	-34.9% (active)	16.2%	-60.7% (active)	71.5%	85%
O=c1[nH]nc(-c2ccccc2)c2sc3ncc(-c4ccc(Br)cc4)n3c12	43.1%	52.1%	-25.7% (active)	35%	28.9%	16.6%	89.8%	33.9%
O=C1Nc2ccccc2/C1=C\c1c(-c2ccc(F)cc2)nc2ccccn12	60.6%	69.6%	-21.1% (active)	64.5%	62.8%	64.2%	130%	46.3%
